Results reported in PubChem BioAssay.

These compounds were tested against Concanavalin-A (Canavalia ensiformis) (UniProt P02866) (assay: ConA small-molecule binders, primary screen, artefact control for SMM control protein annotation, biochemical, small-molecule microarray, Alexa647 label, 635 nm (AID 1127;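 also: z combines 667 nm emission intensity with signal-to-noise across three replicate slides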)). Details: ConA-A647 binding fluorescence, higher = more signal.
Sequence of Concanavalin-A (Canavalia ensiformis) (P02866 whole entry, looked up): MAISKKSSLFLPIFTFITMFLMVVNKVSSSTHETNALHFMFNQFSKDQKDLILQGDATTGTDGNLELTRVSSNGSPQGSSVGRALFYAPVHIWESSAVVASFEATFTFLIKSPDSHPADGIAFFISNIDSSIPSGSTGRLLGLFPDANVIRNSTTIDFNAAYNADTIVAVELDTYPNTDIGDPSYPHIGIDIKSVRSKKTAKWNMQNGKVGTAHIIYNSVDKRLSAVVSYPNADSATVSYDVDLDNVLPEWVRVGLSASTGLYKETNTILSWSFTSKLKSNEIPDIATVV

For `COCC#Cc1ccc([C@@H]2N[C@H](C(=O)O)CC[C@H]2C)cc1`, which composite z-score is on record?
The composite z-score was -0.691.

How did the composite z-score turn out when `C#CCCCON=C1[C@H]2CCn3c(=O)n([C@@H](CC)c4ccccc4)c(=O)n3[C@H]2[C@H](O)[C@@H]2O[C@H]12` was run?
Its composite z-score is 0.154.

Which composite z-score does the source give for `O=C1CCCC=C1C(O)C1CCCCC1` (configuration not stated) here?
The composite z-score was -0.275.

`C[C@@H](c1ccccc1)N1C(=O)[C@H]2[C@H]3[C@H](O)[C@H](O)CC(=NOC[C@@H](O)COCc4ccco4)[C@H]3CC[C@H]2C1=O` was tested. Which composite z-score did it give?
Its composite z-score is -0.832.

How did the composite z-score turn out when `CCOC(=O)[C@H](CC(C)C)NC(=O)CCC1CC(OC(=O)NCCc2ccc(F)cc2)CC2(CCCC(COC(=O)NCc3cccc4ccccc34)O2)O1` (some centres not stated) was run?
Its composite z-score is 0.873.

Which composite z-score does the source give for `COC(=O)[C@H](C)NC(=O)CCC1CC(OC(=O)NCCc2ccc(F)cc2)CC2(CCCC(COC(=O)NCCc3ccccc3OC)O2)O1` (some centres not stated) here?
The composite z-score was 0.924.

`CCOC(=O)CCN1C(=O)[C@H]2[C@H]3[C@H](O)[C@H](O)CC(=NOCC(C)C)[C@@H]3CC[C@H]2C1=O` was tested. Which composite z-score did it give?
The composite z-score was -1.16.

For `CC[C@@H](c1ccccc1)n1c(=O)n2n(c1=O)[C@H]1[C@H](O)[C@@H]3O[C@@H]3C(=NOCc3ccccc3)[C@H]1CC2`, which composite z-score is on record?
Its composite z-score is 0.966.

With `COc1ccc(O[C@H]2C=C[C@@H](c3ccccc3)O[C@@H]2CON=C(C)CCN2CCCc3nc(C)c(C)cc32)cc1` as the compound, how does the composite z-score read?
Its composite z-score is 0.946.

`COC(OC)[C@@H](C)[C@H](OC)[C@@H](C)[C@H](OC)c1ccccc1` was tested. Which composite z-score did it give?
Its composite z-score is -0.18.

Which composite z-score does the source give for `CC(CCN1CCc2nc(-c3ccccc3)c(-c3ccccc3)cc2C1)=NO[C@@H](C)c1cc(-c2c(C)cc(C)cc2C)no1` here?
The composite z-score was 0.613.

`CO[C@H]1COC(=O)CCC[C@H](C)[C@H](OC)COC(=O)CC=C[C@@H]1C` was tested. Which composite z-score did it give?
The composite z-score was -0.362.
